Measurements published in PubChem BioAssay (NCATS).
Inconclusive results are not listed. Calls of active or inactive are those of the source. The call rests on the fitted dose curve; in most records, active means well fitted curve in the direction sought with a large enough effect; inconclusive means small, poorly fitted or top-dose-only effect, or another doubt; inactive means no such curve, though single readings can be large; an effect the other way counts as inactive or inconclusive.

Legend:
[1] = Quantitative High-Throughput drug screen in 47 multiple myeloma cell lines against the NCATS MIPE library collection: KMS26_JCRB cell viability assay (AID 1918975); further: nearly all actives have a fitted effect of over 45% in size
Outline: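 Myeloma cells (500 per well) were exposed to MIPE 4.0 compounds by pin transfer and incubated 48 hours at 37C, 5% CO2. Viability was read as ATP by CellTiter-Glo luminescence, normalised to DMSO (100%) and media-only (0%) wells.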

[2] = Quantitative High-Throughput drug screen in 47 multiple myeloma cell lines against the NCATS MIPE library collection: MMM1_PLB cell viability assay (AID 1918976); further: nearly all actives have a fitted effect of over 35% in size
Outline: (§1)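 qHTS format: cells plated (500/well), pin-dosed with MIPE 4.0 compounds, kept 48 h at 37 °C. Readout was CellTiter-Glo luminescence, median RLU.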

[3] = Quantitative High-Throughput drug screen in 47 multiple myeloma cell lines against the NCATS MIPE library collection: NCIH929_DSMZ cell viability assay (AID 1918978); further: nearly all actives have a fitted effect of over 35% in size
Outline: as §1

[4] = Quantitative High-Throughput drug screen in 47 multiple myeloma cell lines against the NCATS MIPE library collection: MM1S_ATCC cell viability assay (AID 1918980); further: nearly all actives have a fitted effect of over 45% in size
Outline: as §1

[5] = Quantitative High-Throughput drug screen in 47 multiple myeloma cell lines against the NCATS MIPE library collection: MM1R_ATCC cell viability assay (AID 1918981); further: nearly all actives have a fitted effect of over 35% in size
Outline: as §1

[6] = Quantitative High-Throughput drug screen in 47 multiple myeloma cell lines against the NCATS MIPE library collection: KMS28PE_JCRB cell viability assay (AID 1918983); further: nearly all actives have a fitted effect of over 35% in size
Outline: as §1

[7] = Quantitative High-Throughput drug screen in 47 multiple myeloma cell lines against the NCATS MIPE library collection: L363_DSMZ cell viability assay (AID 1918984); further: nearly all actives have a fitted effect of over 40% in size
Outline: as §1

[8] = Quantitative High-Throughput drug screen in 47 multiple myeloma cell lines against the NCATS MIPE library collection: OCIMY7_PLB cell viability assay (AID 1918987); further: nearly all actives have a fitted effect of over 65% in size
Outline: as §1

[9] = Quantitative High-Throughput drug screen in 47 multiple myeloma cell lines against the NCATS MIPE library collection: OCIMY5_PLB cell viability assay (AID 1918988); further: nearly all actives have a fitted effect of over 65% in size
Outline: as §1

[10] = Quantitative High-Throughput drug screen in 47 multiple myeloma cell lines against the NCATS MIPE library collection: OPM1_PLB cell viability assay (AID 1918989); further: nearly all actives have a fitted effect of over 40% in size
Outline: as §1

[11] = Quantitative High-Throughput drug screen in 47 multiple myeloma cell lines against the NCATS MIPE library collection: SKMM1_PLB cell viability assay (AID 1919863); conditions: SKMM1 myeloma viability, CellTiter-Glo ATP, 48 h; viability: stronger effect = lower value; further: nearly all actives have a fitted effect of over 35% in size; on viability: series mostly up to about 46 µM
Outline: as §1

[12] = Quantitative High-Throughput drug screen in 47 multiple myeloma cell lines against the NCATS MIPE library collection: U266_ATCC cell viability assay (AID 1919864); further: nearly all actives have a fitted effect of over 35% in size
Outline: as §1

[13] = Quantitative High-Throughput drug screen in 47 multiple myeloma cell lines against the NCATS MIPE library collection: XG6_PLB cell viability assay (AID 1919865); further: nearly all actives have a fitted effect of over 40% in size
Outline: as §1

[14] = Quantitative High-Throughput drug screen in 47 multiple myeloma cell lines against the NCATS MIPE library collection: XG1_PLB cell viability assay (AID 1919866); further: nearly all actives have a fitted effect of over 35% in size
Outline: as §1

[15] = Quantitative High-Throughput drug screen in 47 multiple myeloma cell lines against the NCATS MIPE library collection: MOLP8_DSMZ cell viability assay (AID 1918977); further: nearly all actives have a fitted effect of over 45% in size
Outline: as §1

[16] = Quantitative High-Throughput drug screen in 47 multiple myeloma cell lines against the NCATS MIPE library collection: OCIMY1_PLB cell viability assay (AID 1918979); further: nearly all actives have a fitted effect of over 35% in size; on viability: series mostly up to about 46 µM
Outline: as §1

[17] = Quantitative High-Throughput drug screen in 47 multiple myeloma cell lines against the NCATS MIPE library collection: LP1_DSMZ cell viability assay (AID 1918982); further: nearly all actives have a fitted effect of over 35% in size
Outline: as §1

[18] = Quantitative High-Throughput drug screen in 47 multiple myeloma cell lines against the NCATS MIPE library collection: KMS34_JCRB cell viability assay (AID 1918985); further: nearly all actives have a fitted effect of over 40% in size
Outline: as §1
Potency means the concentration at half of the fitted maximal effect.

COc1cc(C)c(Sc2cnc(NC(=O)c3ccc(CNC(C)C(C)C)cc3)s2)cc1C(=O)N1CCN(C(C)=O)CC1 (stereo not drawn)
active: Potency [1] 14.8 µM | Potency [2] 4.69 µM | Potency [3] 2.96 µM | Potency [4] 16.6 µM | Potency [5] 14.8 µM | Potency [6] 14.8 µM | Potency [7] 9.35 µM | Potency [8] 10.5 µM | Potency [9] 5.26 µM | Potency [10] 18.7 µM | Potency [11] 18.7 µM | Potency [12] 23.5 µM | Potency [13] 16.6 µM | Potency [14] 18.7 µM

Clc1ccc2ncc(-c3cccc(NC4CNC4)n3)n2c1
active: Potency [1] 23.5 µM | Potency [15] 14.8 µM | Potency [3] 20.9 µM | Potency [16] 20.9 µM | Potency [4] 5.26 µM | Potency [17] 16.6 µM | Potency [18] 8.33 µM | Potency [8] 14.8 µM | Potency [9] 23.5 µM | Potency [10] 14.8 µM | Potency [12] 18.7 µM | Potency [13] 8.33 µM | Potency [14] 14.8 µM

C[C@H]1C[C@@H]2[C@@H]([C@@H](O)C[C@@]3(C)[C@H]2CC[C@]3(O)C(=O)CO)[C@@]2(C)C=CC(=O)C=C12
active: Potency [17] 0.0833 µM
inactive: Potency [1] | Potency [2] | Potency [3] | Potency [16] | Potency [5] | Potency [18] | Potency [10] | viability [11] 112% | Potency [12] | Potency [13] | Potency [14]

Cc1ccc(S(=O)(=O)Nc2cc(Cl)ccc2C(=O)Nc2nc(-c3ccccc3)cs2)cc1
active: Potency [1] 18.7 µM | Potency [2] 7.43 µM | Potency [15] 20.9 µM | Potency [4] 14.8 µM | Potency [17] 9.35 µM | Potency [18] 20.9 µM | Potency [10] 4.69 µM | Potency [11] 16.6 µM | Potency [12] 20.9 µM

Nc1nc(-c2nn(Cc3ccccc3F)c3ncccc23)nc(N)c1N1CCOCC1
inactive: Potency [1] | Potency [15] | Potency [16] | Potency [4] | Potency [6] | Potency [18] | Potency [9] | viability [11] 84.5%

Cc1nc2ccc(CN(C)c3ccc(C(=O)N[C@@H](CCC(=O)O)C(=O)O)s3)cc2c(=O)[nH]1
active: Potency [1] 9.35 µM | Potency [2] 5.9 µM | Potency [4] 20.9 µM | Potency [7] 1.48 µM | Potency [9] 5.26 µM | Potency [10] 0.469 µM | Potency [12] 11.8 µM | Potency [14] 0.235 µM
inactive: Potency [16] | Potency [17] | Potency [6] | Potency [8] | Potency [13]

COc1cc2nccc(Oc3ccc(NC(=O)C4(C(=O)Nc5ccc(F)cc5)CC4)cc3)c2cc1OC
active: Potency [1] 23.5 µM | Potency [2] 2.35 µM | Potency [15] 14.8 µM | Potency [3] 16.6 µM | Potency [16] 26.4 µM | Potency [4] 0.59 µM | Potency [5] 1.87 µM | Potency [17] 20.9 µM | Potency [18] 14.8 µM | Potency [8] 18.7 µM | Potency [9] 18.7 µM | Potency [10] 23.5 µM | Potency [11] 16.6 µM | Potency [12] 20.9 µM | Potency [13] 0.743 µM

CCc1cc2c(cc1N1CCC(N3CCOCC3)CC1)C(C)(C)c1[nH]c3cc(C#N)ccc3c1C2=O
active: Potency [8] 1.48 µM

C[C@@H]1CN(CC(=O)Nc2ccc3c(c2)Cc2cccc(-c4cc(=O)cc(N5CCOCC5)o4)c2S3)C[C@H](C)O1
active: Potency [1] 20.9 µM | Potency [4] 18.7 µM | Potency [5] 16.6 µM | Potency [7] 14.8 µM | Potency [8] 1.32 µM | Potency [9] 20.9 µM | Potency [10] 16.6 µM | Potency [13] 9.35 µM | Potency [14] 5.9 µM

CCCNC(=O)Nc1ccc(Oc2ncnc3cc(OC)c(OC)cc23)cc1Cl
inactive: Potency [15] | Potency [16] | Potency [5] | Potency [17] | Potency [6] | Potency [7] | Potency [18] | Potency [10] | viability [11] 116% | Potency [13] | Potency [14]
active: Potency [2] 1.66 µM | Potency [4] 20.9 µM

COc1ccc(CC2SC(=O)NC2=O)cc1C(=O)NCc1ccc(C(F)(F)F)cc1 (stereo not drawn)
inactive: Potency [15] | Potency [3] | Potency [5] | Potency [17] | Potency [6] | Potency [18] | Potency [9] | viability [11] 115%
active: Potency [10] 6.62 µM

Cc1cn(-c2cc(NC(=O)c3ccc(C)c(Nc4nccc(-c5cccnc5)n4)c3)cc(C(F)(F)F)c2)cn1
active: Potency [2] 11.8 µM | Potency [15] 20.9 µM | Potency [16] 26.4 µM | Potency [5] 18.7 µM | Potency [17] 23.5 µM | Potency [6] 20.9 µM | Potency [9] 13.2 µM | Potency [11] 26.4 µM
inactive: Potency [3] | Potency [4] | Potency [7] | Potency [8] | Potency [10] | Potency [12] | Potency [14]

Cn1c(CNc2ccc(C(=N)N)cc2)nc2cc(C(=O)N(CCC(=O)O)c3ccccn3)ccc21
active: Potency [4] 14.4 µM
inactive: Potency [1] | Potency [15] | Potency [5] | Potency [7] | Potency [8] | Potency [9] | Potency [10] | viability [11] 127% | Potency [12] | Potency [13] | Potency [14]
